High-throughput results: PubChem BioAssay, National Center for Advancing Translational Sciences (NCATS)
CHX counter: counter-screen for Shiga toxin inhibitors: cycloheximide protein synthesis inhibition; cell reporter, cycloheximide protein synthesis inhibition counterscreen; max response, %; 12% of 300,000 active; in the data active = max response mostly above about 13%, no sharp cut-off; inactive = mostly below about 14%; note: read at 38.3 µM for the half of the compounds with a filed dose; 0% is about no effect
Pf growth 96h: P. falciparum growth inhibition at 96 hour, primary screen for plastid delayed-death inhibitors | P. falciparum luciferase reporter growth, 96 h | Potency, µM (doses to about 28.7 µM), for inactives: at the top dose activity change, negative = inhibition, usual class: inhibitors | 6.9% of 320,000 active; note: potency is the fitted concentration of half-maximal effect; % is set by controls: 0 for no effect and ±100 for the full control effect
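Plates of compound plus infected erythrocytes (2% hematocrit, 0.05% parasitemia final) incubate 96 hours, 37 C, 5% CO2. Detection reagent added; reduced luminescence from the parasites' luciferase reporter flags inhibition.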
NS1 function inh: inhibitors of influenza NS1 protein function. 0.4% of 270,000 active. AID 2326. Potency, µM (highest dose often 46.1 µM), inactives show top-dose activity, positive = more growth; calls by dose curve; note: potency is the fitted concentration of half-maximal effect; actives are rising curves; nearly all actives have a fitted effect of over 50% in size
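Compounds were scored for reversing the slow growth caused by influenza A NS1 in S. cerevisiae, measured by optical density at 600 nm. Assay medium contained 2% galactose at pH 6.0; NS1-free yeast of the same strain were the positive control.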
Pf growth 48h: P. falciparum growth inhibition at 48 hours (one generation). P. falciparum luciferase growth in erythrocytes, 48 h. Potency, µM (series often up to 28.7 µM), for inactives: at the highest dose activity change, negative = inhibition, most hits filed as inhibitors. 5.9% of 310,000 active; note: potency is the fitted concentration of half-maximal effect; % is set by controls: 0 for no effect and ±100 for the full control effect
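Firefly luciferase activity from engineered P. falciparum reports growth; inhibitors lower the luminescent signal. Cultures contained 2% hematocrit erythrocytes at 0.1% final parasitemia.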
Shiga inhibitor: blocks Shiga toxin action in Vero cells; Vero cells, Shiga toxin protein synthesis inhibition reporter; inhibition, % at 38.7 µM; AID 2315; 9.2% of 290,000 active; in the data active = inhibition mostly above about 28%, no sharp cut-off; inactive = mostly below about 43%; note: 0% is about no effect
Numbers without * were called inactive; i = inactive; ? = inconclusive; · = no result shown; ! = a repeat was not active; [ ] = remark or other dose. Only some compounds are listed: those with a hit (about 21% of all), similar ones and a draw of the others. Unless noted, calls come from the whole dose curve; as a rule, active = well fitted inhibition curve with a large enough effect; inconclusive = small, poorly fitted or top-dose-only effect, or another doubt; inactive = no such curve, though single readings can be large or run the other way.

SMILES	CHX counter	Pf growth 96h	NS1 function inh	Pf growth 48h	Shiga inhibitor
CC(=O)Oc1ccc(-c2ccc(C(=O)NCCc3ccc(S(N)(=O)=O)cc3)cc2)cc1	-1	13%	0%	0%	-3
Cc1ccc(SCC(=O)c2ccc(CC(=O)O)s2)cc1	20*	121%	7%	50%	24
CC(c1ccccc1)n1c(SCC(=O)N2CC(=O)Nc3ccccc32)nc2ccccc2c1=O (configuration not stated)	-7	5.2µM*	?	13µM*	-12
CC(C)c1nnc(NC(=O)CCC(=O)NC2CCCc3ccccc32)s1 (configuration not stated)	-1	20%	-3%	2%	-5
COc1ccccc1C/C(N)=N/OC(=O)COc1ccc2ccccc2c1	-3	5%	-17%	-2%	-9
S=C(Nc1ccccc1Cl)N1CCC(c2ccccc2)C1 (configuration not stated)	44*	8%	·	202%	131*
Cc1ccc(NC(=O)CCC(=O)NNC(=O)COc2ccc([N+](=O)[O-])cc2)cc1C	2	26%	-3%	5%	-1
O=C(NCCCc1ccccc1)c1ccc([N+](=O)[O-])cc1Cl	29*	173%	5%	128%	29*
NC(=S)Nc1cc2ccccc2c2ccccc12	2	?	-6%	46%	-2
CCCNc1nc(Cl)nc(Nc2ccc(Cl)cc2)n1	15*	0%	-45%	28%	8
Cn1c(-c2cccc([N+](=O)[O-])c2)[n+](C)c2ccccc21	-4	10%	·	?	2
O=C(OCC(=O)N1CCOCC1)c1ccccc1Cc1ccccc1	39*	338%	-8%	233%	60*
COc1ccc(NC(=O)c2cccc(N3C(=O)C4C5C=CC(C5)C4C3=O)c2)cc1Cl (configuration not stated)	-1	7%	13%	?	14
O=C(Nc1ccccc1)Nc1nc(-c2ccccc2)cs1	45*	24%	-6%	-2%	39
Cc1ccc(C)c(Cn2nnc3c(=O)[nH]c(C4CCCN(C(=O)C5CCCCC5)C4)nc32)c1 (configuration not stated)	-4	3%	-12%	6.6µM*	-13
Cc1ccc(-c2nc3n(n2)Cc2ccccc2-3)cc1	20*	i	-12%	322%	14
O=C(CSc1ccccc1)NNC(=O)c1ccncc1	·	14%	·	-15%	·
CCN(CC)c1ccc(/C=N/NC(=O)c2ccc([N+](=O)[O-])cc2)cc1	12	44%	·	16%	4
O=C(CCC(=O)NC1CCCCC1)N/N=C/c1ccncc1	-2	-3%	·	10%	3
Cc1nc2ccc(NC(=O)N3CCN(c4ccccn4)CC3)cc2s1	7	?	-14%	-16%	70
O=C(CC1C(=O)NCCN1Cc1c(F)cccc1Cl)NCCCn1ccnc1 (configuration not stated)	12	16%	1%	21%	-7
COc1ccc(C2(CNC(=O)C(=O)Nc3ccc(C)cc3)CCOCC2)cc1	7	?	2%	?	15
O=C(Cc1ccccc1)N1CCN(S(=O)(=O)c2cccc([N+](=O)[O-])c2)CC1	-2	25%	1%	1%	13
CN(C)C1=NC[C@H](Cc2ccccc2)N1CC1CCC(C(C)(C)C)CC1 (some centres not stated)	2	?	10%	?	-3
COc1ccc(/C=C(\C#N)C(=O)NC(C)c2ccccc2)cc1O (configuration not stated)	13*	-4%	-53%	?	17
SMILES	CHX counter	Pf growth 96h	NS1 function inh	Pf growth 48h	Shiga inhibitor
CC/C(=N\NC(=S)Nc1cccc(C)c1)c1ccccc1	17	?	-60%	9.3µM*	30
Cc1ccccc1NC(=O)c1c(Cl)nc(C)c(Cl)c1C	-3	?	24%	-18%	-5
Cc1ccc(O)c(NC2=C(Cl)C(=O)N(Cc3ccccc3)C2=O)c1	-2	?	9%	12µM*	-2
CC(=O)c1c(C)[nH]c(C(=O)CSc2nnc(-c3cccs3)n2Cc2ccccc2)c1C	0	·	?	9.3µM*	-23
CN(C)CCCN(C(=O)c1ccc(S(=O)(=O)N2CCCCCC2)cc1)c1nc2ccc(F)cc2s1	9	?	0%	?	-12
CCc1ccc(CN(C)C(=O)c2ccc3c(=O)n4c(nc3c2)CCC4)cc1	-2	?	7%	-14%	-1
C1=C(c2ccc(-c3ccccc3)cc2)Nc2ncnn2C1c1ccco1 (configuration not stated)	31*	19%	-78%	7%	92*
CC1=CC(=NOC(=O)c2cccc([N+](=O)[O-])c2)C=C(C)C1=O	23*	·	-13%	?	45
C=C1CCN(C(CC(C)C)C(=O)NCc2ccc(Cl)c(Cl)c2)S(=O)(=O)c2ccccc21 (configuration not stated)	-2	·	·	·	-9
CCOC(=O)c1sc(NC(C)=O)nc1C	-1	·	-4%	-6%	-14
C/C(=N\Nc1ccc([N+](=O)[O-])cc1)c1cc2ccccc2o1	11	15%	4%	34%	3
CCCS(=O)(=O)Nc1ccc(N2CCCCC2)c(S(=O)(=O)Nc2ccccc2OC)c1	·	13µM*	·	10µM*	·
O=C(CNc1ccccc1Cl)N/N=C1\CCCc2ccccc21	2	0%	0%	0%	-13
C=CCNc1nc(Cl)nc(Nc2ccc([N+](=O)[O-])cc2)n1	-1	2.3µM*	·	16%	-7
Cc1ccccc1OCC1Cc2c(nc(N)c(C#N)c2N)O1 (configuration not stated)	29*	86%	-16%	55%	58*
O=C(c1ccoc1)N1CCCC(CO)(CCCc2ccccc2)C1 (configuration not stated)	-3	0%	4%	-13%	-24
Cc1cccc(/C(N)=N/OC(=O)c2ccncc2)c1	46*	?	-9%	79%	68*
CN(C)c1ccc(N/C=C/C(=O)c2ccco2)cc1	49*	?	-2%	·	91*
